{
  "source": "PubChem BioAssay (Tox21)",
  "note": "The source made the active and inactive calls. Calls follow the shape of the dose curve; as a rule, active = well fitted curve in the direction sought with a large enough effect in the repeat runs; inconclusive = weak or mixed curves; inactive = flat fitted curve, though single readings scatter. % is scaled to controls: 0 for no effect and ±100 for the full control effect.",
  "data": [
    {"experiment": "qHTS assay to test for compound auto fluorescence at 460 nm (blue) in HepG2 cells (AID 720687)", "conditions": "autofluorescence 405/460 nm, 1 h; series mostly up to 91.3 µM", "summary_of_the_method": "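HepG2 cells in MEM with 10% FBS, attached overnight at 37 C, were exposed to compound or DMSO for 1 hr at 37 C, 5% CO2. Blue fluorescence was read at 405/460 nm, with triamterene as reference fluorophore.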", "values": [
      {"smiles": "Cc1ccc(N)nc1", "outcome": "inactive"},
      {"smiles": "O=C(O)Cc1c(Cl)ccc(Cl)c1Cl", "outcome": "inactive"},
      {"smiles": "Cc1ccccc1OCC(=O)O", "outcome": "inactive"},
      {"smiles": "O=C(O)Cc1ccccc1Oc1ccc(Cl)cc1Cl", "outcome": "inactive"},
      {"smiles": "CN(C)CCc1c[nH]c2ccc(C[C@H]3COC(=O)N3)cc12", "outcome": "inactive"},
      {"smiles": "O=C(c1ccccc1)c1cccc(O)c1", "outcome": "inactive"},
      {"smiles": "Cc1ccccc1C#N", "outcome": "inactive"},
      {"smiles": "CC(C)(C)NCC(O)COc1cccc2c1CCC(=O)N2", "note": "(centres undefined)", "fluorescence, % of fluorescent control": "0.113% [at 18.6 µM] (inactive)"},
      {"smiles": "CCCCN(CCCC)CCCCCCN(CCCC)CCCC", "outcome": "inactive"},
      {"smiles": "CC[C@@]1(c2ccccc2)NC(=O)N(C)C1=O", "outcome": "inactive"},
      {"smiles": "CC(=O)Oc1ccc(C(C)=O)cc1", "outcome": "inactive"},
      {"smiles": "CN(C)c1cc(NC(=O)CNC(C)(C)C)c(O)c2c1C[C@H]1C[C@H]3[C@H](N(C)C)C(=O)C(C(N)=O)=C(O)[C@@]3(O)C(=O)C1=C2O", "outcome": "inactive"},
      {"smiles": "COC(=O)N/N=C/c1c[n+]([O-])c2ccccc2[n+]1[O-]", "outcome": "inactive"},
      {"smiles": "C=CCn1cc[n+](C)c1", "outcome": "inactive"},
      {"smiles": "CCC(=O)OCCOc1ccccc1", "outcome": "inactive"},
      {"smiles": "CC1=C(O)C(=O)CO1", "outcome": "inactive"},
      {"smiles": "CCCCC(CC)COC(=O)CC#N", "note": "(centres undefined)", "outcome": "inactive"},
      {"smiles": "C[C@]12C=CC(=O)C=C1[C@@H](F)C[C@@H]1[C@@H]2[C@@H](O)C[C@@]2(C)[C@H]1CC[C@]2(O)C(=O)CO", "outcome": "inactive"},
      {"smiles": "COC(=O)/C=C(\\C)CCC=C(C)C", "outcome": "inactive"},
      {"smiles": "CN(C)c1ccncc1", "outcome": "inactive"},
      {"smiles": "C/C=C/C(=O)CCCC", "outcome": "inactive"},
      {"smiles": "CCCC(=O)C(CC)Sc1ccoc1C", "note": "(centres undefined)", "outcome": "inactive"},
      {"smiles": "CCCCC(CC)CCC(CC(C)C)OS(=O)(=O)O", "note": "(centres undefined)", "outcome": "inactive"},
      {"smiles": "O=S(=O)(O)c1cc(I)c(O)c2ncccc12", "outcome": "inactive"}
    ]}
  ]
}
